The panel holds about 79,000 compounds, 15% with a hit somewhere; the sample as a whole holds those more often. Values without a mark were called inactive. Rule as the data show it: active = growth inhibition above about 70%; inactive = the rest.
test: NCI Yeast Anticancer Drug Screen. Data for the rad50 strain (AID 155);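 also: 0% = growth of vehicle-only cultures of the same strain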; conditions: S. cerevisiae rad50 strain growth inhibition; at 50.0 µM; hits give high values
Procedure, shortened: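 Compounds were tested on a yeast strain with an engineered DNA damage repair alteration; the reported value is growth inhibition normalised to vehicle treatment.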

| SMILES | growth inhibition [%] |
| --- | --- |
| Cc1cccc(C)c1NC(=S)N(C)C | -8.8 |
| O=C(Cc1nc2ccccc2[nH]c1=O)N/N=C/c1ccc2c(c1)CCC2 | -30.2 |
| O=c1c(=O)n(CCO)n(CCO)c(=O)n1CCO | -29.7 |
| CS(=O)(=O)c1ccc(NN)c(S(C)(=O)=O)c1 | -9.4 |
| Cn1/c(=N\N=C\C(=O)O)sc2ccccc21 | -6.1 |
| C=CCNC1=C2C[C@@H](C)C[C@@H](OC)[C@@H](OC(=O)CCCN)[C@H](C)/C=C(\C)[C@@H](OC(N)=O)[C@H](OC)/C=C\C=C(/C)C(=O)NC(=CC1=O)C2=O | -5.15 |
| CCOc1ccc(NC(=S)NC2CCCCCCCCCCC2)cc1 | 15.7 |
| C=CCNC(=O)C(O)C(O)C(=O)NCC=C (centres undefined) | -25.1 |
| CC1CC(=O)N(N(C)C)C(C#N)(C#N)C1(C#N)C#N (centres undefined) | 24.4 |
| COC(=O)c1cc(NC(=O)CC(=O)c2cccc(N)c2)cc(C(=O)OC)c1 | -3.8 |
| Cc1ccc(-c2noc(C)n2)cc1 | -12.9 |
| Clc1c(Cl)c(Cl)c2nn(C3CCCO3)nc2c1Cl (centres undefined) | 15.3 |
| COc1ccc(/C=C/C(=O)c2ccc(Cl)cc2)c(OC)c1 | 20.5 |
| C(=NCC1CCC(CN=Cc2ccco2)CC1)c1ccco1 (centres undefined) | -21 |
| Cc1ccc(OC2CC(n3cnc4ncnc(Cl)c43)OC2Oc2ccc(C)cc2)cc1 (centres undefined) | 21 |
| COc1ccc(-c2cc(=O)c3c(C)cc(O)cc3o2)cc1OC | 6.55 |
| O=c1oc(-c2ccccc2)nc2cc(Cl)ccc12 | -0.3 |
| O=[N+]([O-])c1ccc(-n2[nH]nnc2=S)cc1 | -6.7 |
| CSc1nc(Br)nc2ncn(C3CC(Oc4ccc(C)cc4)C(COc4ccc(C)cc4)O3)c12 (centres undefined) | 16.7 |

| SMILES | growth inhibition [%] |
| --- | --- |
| CCOc1cc2c(cc1O)/C(=N/NS(=O)(=O)c1ccc(C)cc1)C[C@@H]1[C@@H]2CC[C@]2(C)[C@@H](O)CC[C@@H]12 | 33.9 |
| O=C(NC1=NC2C=CC([N+](=O)[O-])=CC2S1)C(=O)Nn1c(=S)[nH]c2ccccc2c1=O (centres undefined) | 6.8 |
| CCCCC1C(=O)N(c2ccc(S(=O)(=O)Nc3ccccn3)cc2)N(c2ccc(O)c(C(=O)O)c2)C1=O (centres undefined) | 21.8 |
| N#C/C(=C/c1c(O)ccc2ccccc12)C(N)=O | 33.7 |
| Cn1cnc2c(=O)[nH]c(=O)[nH]c21 | 25.9 |
| O=C(Cc1cccc2ccccc12)N/N=C/c1ccc2c(c1)CCC2 | 14.9 |
| CC(C)Oc1ccc(C(=O)NS(=O)(=O)c2ccc(N)cc2)cc1 | -25 |
| COc1cc(-c2nc(SC)nc3c2CCc2ccccc2-3)cc(OC)c1OC | -6 |
| CNC(=S)c1nnsc1N | 1.7 |
| COc1cccc(/C=C/C(=O)c2ccc(Cl)cc2)c1OC | 27 |
| C=C1C(=O)OC2/C=C(\CO)CC/C=C(\CO)CC(OC(=O)C(C)C)C12 (centres undefined) | -17 |
| NC(Cc1ccc(S(=O)(=O)O)cc1)C(=O)NC(Cc1ccc(S(=O)(=O)O)cc1)C(=O)NC(Cc1ccc(S(=O)(=O)O)cc1)C(=O)NC(Cc1ccc(S(=O)(=O)O)cc1)C(=O)O (centres undefined) | -6.5 |
| O=C(CCCCCCCCCCBr)OCc1ccccc1 | -34.2 |
| CC(=O)C1=C(C)N2C(=NC3=C(CCc4ccccc43)C2c2cccc(Br)c2)S1 (centres undefined) | 12.4 |
| C[C@]12CC[C@@H]3c4ccc(OS(N)(=O)=O)cc4CC[C@H]3[C@@H]1CCC2=O | 2.35 |
| Cc1ccc(-c2nc3cc(Cl)ccc3c(=O)o2)cc1 | 14.6 |
| COc1ccc(N=C(C)C(C)=Nc2ccc(OC)cc2)cc1 | -3 |
| O=C1c2c(O)cc(O)cc2OC(c2ccc(O)c(O)c2)C1O (centres undefined) | 9.55 |

test: NCI Yeast Anticancer Drug Screen. Data for the mec2-1 strain (AID 157); conditions: S. cerevisiae mec2-1 strain, at 50.0 µM, hits give high values
Procedure, shortened: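 Vehicle-treated cultures served as reference for growth inhibition of compound-exposed mec2-1 yeast.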

| SMILES | growth inhibition [%] |
| --- | --- |
| Cc1cccc(C)c1NC(=S)N(C)C | -7.3 |
| O=C(Cc1nc2ccccc2[nH]c1=O)N/N=C/c1ccc2c(c1)CCC2 | -28.6 |
| O=c1c(=O)n(CCO)n(CCO)c(=O)n1CCO | -28.9 |
| CS(=O)(=O)c1ccc(NN)c(S(C)(=O)=O)c1 | -10.3 |
| Cn1/c(=N\N=C\C(=O)O)sc2ccccc21 | -13.8 |
| C=CCNC1=C2C[C@@H](C)C[C@@H](OC)[C@@H](OC(=O)CCCN)[C@H](C)/C=C(\C)[C@@H](OC(N)=O)[C@H](OC)/C=C\C=C(/C)C(=O)NC(=CC1=O)C2=O | -0.55 |
| CCOc1ccc(NC(=S)NC2CCCCCCCCCCC2)cc1 | 10.1 |
| C=CCNC(=O)C(O)C(O)C(=O)NCC=C (centres undefined) | -32.5 |
| CC1CC(=O)N(N(C)C)C(C#N)(C#N)C1(C#N)C#N (centres undefined) | 30.6 |
| COC(=O)c1cc(NC(=O)CC(=O)c2cccc(N)c2)cc(C(=O)OC)c1 | -12.8 |
| Cc1ccc(-c2noc(C)n2)cc1 | 13.2 |
| Clc1c(Cl)c(Cl)c2nn(C3CCCO3)nc2c1Cl (centres undefined) | 3.2 |
| COc1ccc(/C=C/C(=O)c2ccc(Cl)cc2)c(OC)c1 | -11.9 |
| C(=NCC1CCC(CN=Cc2ccco2)CC1)c1ccco1 (centres undefined) | -24.8 |
| Cc1ccc(OC2CC(n3cnc4ncnc(Cl)c43)OC2Oc2ccc(C)cc2)cc1 (centres undefined) | 2.1 |
| COc1ccc(-c2cc(=O)c3c(C)cc(O)cc3o2)cc1OC | 7.6 |
| O=c1oc(-c2ccccc2)nc2cc(Cl)ccc12 | 0.25 |
| O=[N+]([O-])c1ccc(-n2[nH]nnc2=S)cc1 | -25 |
| CSc1nc(Br)nc2ncn(C3CC(Oc4ccc(C)cc4)C(COc4ccc(C)cc4)O3)c12 (centres undefined) | 1.7 |

| SMILES | growth inhibition [%] |
| --- | --- |
| CCOc1cc2c(cc1O)/C(=N/NS(=O)(=O)c1ccc(C)cc1)C[C@@H]1[C@@H]2CC[C@]2(C)[C@@H](O)CC[C@@H]12 | 26.9 |
| O=C(NC1=NC2C=CC([N+](=O)[O-])=CC2S1)C(=O)Nn1c(=S)[nH]c2ccccc2c1=O (centres undefined) | -14.9 |
| CCCCC1C(=O)N(c2ccc(S(=O)(=O)Nc3ccccn3)cc2)N(c2ccc(O)c(C(=O)O)c2)C1=O (centres undefined) | 23.7 |
| N#C/C(=C/c1c(O)ccc2ccccc12)C(N)=O | 18.4 |
| Cn1cnc2c(=O)[nH]c(=O)[nH]c21 | -10.9 |
| O=C(Cc1cccc2ccccc12)N/N=C/c1ccc2c(c1)CCC2 | -13.2 |
| CC(C)Oc1ccc(C(=O)NS(=O)(=O)c2ccc(N)cc2)cc1 | -32.5 |
| COc1cc(-c2nc(SC)nc3c2CCc2ccccc2-3)cc(OC)c1OC | -5.85 |
| CNC(=S)c1nnsc1N | -0.8 |
| COc1cccc(/C=C/C(=O)c2ccc(Cl)cc2)c1OC | 30.1 |
| C=C1C(=O)OC2/C=C(\CO)CC/C=C(\CO)CC(OC(=O)C(C)C)C12 (centres undefined) | -13.4 |
| NC(Cc1ccc(S(=O)(=O)O)cc1)C(=O)NC(Cc1ccc(S(=O)(=O)O)cc1)C(=O)NC(Cc1ccc(S(=O)(=O)O)cc1)C(=O)NC(Cc1ccc(S(=O)(=O)O)cc1)C(=O)O (centres undefined) | 5.65 |
| O=C(CCCCCCCCCCBr)OCc1ccccc1 | -40 |
| CC(=O)C1=C(C)N2C(=NC3=C(CCc4ccccc43)C2c2cccc(Br)c2)S1 (centres undefined) | -27.4 |
| C[C@]12CC[C@@H]3c4ccc(OS(N)(=O)=O)cc4CC[C@H]3[C@@H]1CCC2=O | 8.15 |
| Cc1ccc(-c2nc3cc(Cl)ccc3c(=O)o2)cc1 | -11.3 |
| COc1ccc(N=C(C)C(C)=Nc2ccc(OC)cc2)cc1 | 3 |
| O=C1c2c(O)cc(O)cc2OC(c2ccc(O)c(O)c2)C1O (centres undefined) | -23.6 |

— PubChem BioAssay (NCI)
